ADAM10 inh: ADAM10 inhibition, QFRET primary screen; 370,000 tested, 0.62% active; recombinant ADAM10, EDANS/DABCYL FRET peptide cleavage, 3 h; AID 720582; O14672; inhibition, % at 7 µM;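 active means inhibition above a per-campaign cutoff equal to the mean of compounds falling between control-based bounds plus 3 SD, cut at about 20% in these data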;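 further: 0% = DMSO wells while the 100% control is not disclosed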
ADAM17 inh: inhibits human ADAM17. P78536. recombinant ADAM17, EDANS/DABCYL FRET peptide cleavage. inhibition, % at 6.95 µM. 370,000 tested, 0.83% active. AID 720648;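 active means inhibition above the mean of compounds lying between control limits plus 3 SD, set per campaign, cut at about 8.5% in these data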;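 further: 0% = DMSO-only wells as the low control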
NR3A LBD binder: modulates the human NR3A ligand-binding domain; Tm shift relative to glycine control, % at 25 µM; NR3A LBD differential scanning fluorimetry, Tm shift; 0% = protein alone, 100% = glycine-bound protein; 340,000 tested, 2.5% active;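 active means melting temperature shift of at least 10% of the positive control shift, at one fixed dose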
proKLK7 act: proKLK7 (human) activation, primary screen | P49862 | purified proKLK7, EDANS-DABCYL substrate fluorescence; 100% is mature enzyme control, 0% vehicle | activation, % at 7 µM | 370,000 tested, 0.9% active;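 active means activation above the mean of all tested compounds plus 3 SD, computed per campaign excluding outliers beyond control limits, cut at about 13% in these data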
rCAG binder: r(CAG) repeat RNA binding; inhibition, % at 3 µM; 370,000 tested, 1.3% active; TO-PRO-1 dye displacement fluorescence;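 active means inhibition above the plate cutoff, the mean of all test compounds on that plate plus 3 SD, cut at about 35% in these data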;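 further: 0% = DMSO alone and 100% = 100 µM mitoxantrone as full dye displacement; higher means more dye released from RNA so lower well fluorescence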
AHR activator: activates the human aryl hydrocarbon receptor | P35869 | AHR-responsive luciferase reporter cells, luminescence | activation, % at 5 µM | 320,000 tested, 2.5% active | AID 2796; in the data active means activation above about 47%;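 further: 0% = vehicle wells and 100% = reference agonist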
Target sequence (P35869 whole entry, looked up): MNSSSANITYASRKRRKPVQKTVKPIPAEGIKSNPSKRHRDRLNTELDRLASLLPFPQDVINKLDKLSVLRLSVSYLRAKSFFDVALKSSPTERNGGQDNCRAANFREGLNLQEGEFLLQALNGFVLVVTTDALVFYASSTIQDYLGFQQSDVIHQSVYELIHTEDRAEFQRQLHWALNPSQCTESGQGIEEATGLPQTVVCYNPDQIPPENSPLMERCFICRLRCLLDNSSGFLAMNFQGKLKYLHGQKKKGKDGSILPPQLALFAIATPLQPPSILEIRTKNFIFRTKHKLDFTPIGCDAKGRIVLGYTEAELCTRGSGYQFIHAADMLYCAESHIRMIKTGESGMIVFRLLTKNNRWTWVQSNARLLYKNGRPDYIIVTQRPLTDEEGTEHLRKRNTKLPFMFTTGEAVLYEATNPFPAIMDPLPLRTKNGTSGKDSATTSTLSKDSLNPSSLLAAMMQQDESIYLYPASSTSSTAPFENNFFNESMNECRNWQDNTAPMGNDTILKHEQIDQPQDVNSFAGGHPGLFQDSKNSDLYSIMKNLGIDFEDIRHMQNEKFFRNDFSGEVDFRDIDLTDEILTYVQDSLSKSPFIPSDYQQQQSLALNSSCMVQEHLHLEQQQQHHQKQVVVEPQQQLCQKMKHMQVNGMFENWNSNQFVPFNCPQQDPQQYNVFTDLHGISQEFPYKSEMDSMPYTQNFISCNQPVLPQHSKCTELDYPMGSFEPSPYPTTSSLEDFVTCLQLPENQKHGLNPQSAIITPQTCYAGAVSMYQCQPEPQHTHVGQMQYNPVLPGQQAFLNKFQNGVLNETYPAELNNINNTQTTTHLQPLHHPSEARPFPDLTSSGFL
* marks the source's active call; other numbers are inactive results; i = inactive; · = no result given. Shown are actives, neighbours in structure and some others; about 7% of the full set was active somewhere.

SMILES | ADAM10 inh | ADAM17 inh | NR3A LBD binder | proKLK7 act | rCAG binder | AHR activator
C/C(=N\NC(=O)c1[nH]c2c([N+](=O)[O-])cc(C)cc2c1-c1ccccc1)c1cccnc1 | -5 | -2 | -1 | 0 | 7 | 17
CC(=O)Nc1ccc(N=NN2CCOCC2)cc1 | -3 | -2 | -2 | 0 | 0 | 0
CN(CCCOC(=O)c1cc2ccccc2o1)C1CN(Cc2cn(Cc3ccccc3Cl)nn2)S(=O)(=O)C1 (stereo not drawn) | 7 | 2 | · | 0 | 1 | ·
Cc1ccccc1-c1cc(C(=O)Nc2nc3c(s2)CCCC3)c2ccccc2n1 | -7 | 0 | 0 | -4 | 12 | 23
CCCCS(=O)(=O)N1CCCc2nc(-c3ccc(F)cc3)ccc21 | -15 | -5 | · | 0 | 5 | ·
C=CCNc1ncnc2c1[nH]c1ccc(C)cc12 | -313 | -108 | -8 | 4 | -2 | 105*
COC(=O)[C@@H]1[C@H](O[Si](C)(C)C(C)(C)C)C2OC2C[C@H]1S(=O)(=O)c1ccccc1 (stereo partly drawn) | 8 | 2 | · | · | · | ·
COC(=O)[C@@]12CCCCC3=C1N(CCC3)C(=O)[C@H]2CC(=O)NCc1ccc(OC)c(OC)c1 | -4 | 1 | · | 0 | 0 | ·
Nn1c(-c2cccs2)nc2sc3c(c2c1=O)CCCC3 | -66 | -27 | 3 | -7 | 10 | 58*
CCc1c(C)nc2cc(-c3cccc(Br)c3)[nH]n2c1=O | -11 | -9 | 0 | 0 | 3 | 70*
C=CCN1C(C(=O)OC)CN(Cc2cn(CCC3OCCO3)nn2)CCS1(=O)=O (stereo not drawn) | -7 | -5 | · | 1 | 3 | ·
Cc1cc(C)n(-c2nc3ccccc3nc2Nc2ccc3c(c2)OCO3)n1 | -19 | -2 | 1 | 0 | 6 | 76*
CN1CCCCC(NC(=O)c2ccc(F)c(F)c2)C1=O (stereo not drawn) | 2 | -3 | · | 0 | 3 | ·
O=C(NCc1ccccc1)C1=C[C@@H](c2ccccc2)C[C@@H](OCc2ccc(CO)cc2)O1 | -3 | -4 | -4 | 0 | 5 | -2
CC(C)(C)c1ccc(C(=O)c2c[nH]c(C(=O)NCC3CCCO3)c2)cc1 (stereo not drawn) | 3 | -2 | -6 | 0 | -11 | 10
COCCNC(=O)c1c(N)n(-c2ccccc2)c2nc3ccccc3nc12 | i | -382 | 2 | -32 | -1 | 16
Fc1ccc(-n2nnc(-c3ccnc4ccccc34)n2)cc1 | 2 | -2 | 1 | 0 | -1 | 54*
CN1CCN(c2nc(-c3cccnc3)nc3scc(-c4ccccc4)c23)CC1 | -20 | -11 | -2 | -1 | -7 | 16
COC(=O)[C@]12C[C@H](CC(=O)N3CCSCC3)C(=O)N(Cc3ccc4c(c3)OCO4)C1=C[C@H](COCc1ccccc1)O[C@@H]2C | 6 | 2 | · | 0 | 4 | ·
CCCC(=O)c1c(NCCO)cc(C)oc1=O | 9 | 0 | 0 | 1 | 3 | 0
C/C(=N\Nc1cccc2cccnc12)c1ccc[nH]1 | 16 | 0 | -6 | 1 | 6 | 51*
O=C(Nc1ccccc1)c1ccc(-c2ccc(F)cc2)s1 | -10 | -3 | 22* | 0 | 0 | -4
C#CCNc1cccc2c1S(=O)(=O)N[C@H](C)CO2 | -11 | -4 | · | 0 | 5 | ·
O=C1COc2ccccc2C(c2nnnn2-c2ccc3ccccc3c2)N1C1CC1 (stereo not drawn) | 4 | -1 | · | 0 | 3 | ·
O=C(Nc1ccc2oc(=O)ccc2c1)c1ccc2ccccc2c1 | -1 | -3 | 34* | 0 | 4 | -11
SMILES | ADAM10 inh | ADAM17 inh | NR3A LBD binder | proKLK7 act | rCAG binder | AHR activator
CCN1C(=O)C(CC(=O)Nc2ccc(F)cc2)N(Cc2ccc3c(c2)OCO3)C1=S (stereo not drawn) | 5 | 1 | 28* | 0 | 4 | 2
C[C@H]1Cn2cnc(C(=O)N(C)Cc3ccccc3)c2C(=O)N1 | -5 | -4 | · | 0 | 1 | ·
COc1ccc(NC(=O)c2ccc3c(c2)OCO3)cc1Cl | -9 | -5 | 26* | 0 | -3 | -2
CC(Oc1cccc(Cl)c1)C(=O)Nc1cc(Cl)ccc1N1CCOCC1 (stereo not drawn) | 4 | 2 | 21* | 0 | 2 | 17
COc1cc(NC(=O)c2ccc(-c3ccc(F)c(F)c3)c3ccoc23)cc(OC)c1OC | -1 | 4 | · | 0 | 4 | ·
Cc1cccc(C(=O)N/N=C/c2ccc[nH]2)c1 | 3 | -2 | -1 | -1 | -1 | 29
Cc1ccc(Cn2c(=N)c(C(=O)NCC3CCCO3)cc3c(=O)n4ccccc4nc32)cc1 (stereo not drawn) | i | -356 | -1 | -1 | 3 | 1
O=C(NCCCn1ccnc1)C1CCCN(S(=O)(=O)c2ccc(F)cc2)C1 (stereo not drawn) | -6 | -4 | -1 | 0 | -3 | 9
Cc1nc(C)c(-c2csc(Nc3cccnc3)n2)s1 | -14 | -5 | -36 | 1 | 0 | 94*
CCOc1cccc(C(=O)Nc2ccc3ccccc3c2)c1 | 10 | 7 | 30* | 0 | 1 | 3
CSc1ccc(/C=N/NC(=O)CNc2cccc3ccccc23)cc1 | -252 | -71 | 19* | 11 | 13 | 26
Cc1ccc(NCc2nnc(SCC(=O)c3ccccc3)n2Cc2ccco2)c(C)c1 | 29* | 0 | -2 | 0 | 15 | 24
CC1(C)Oc2cc3oc(-c4cc(O)cc(O)c4)cc3cc2CC1O (stereo not drawn) | i | -175 | 3 | -3 | 8 | -4
O=C(CC1S/C(=N/N=C/C=C/c2ccccc2)NC1=O)Nc1ccc(Cl)c(Cl)c1 (stereo not drawn) | -8 | -1 | 37* | 0 | 12 | 2
O=C(N/N=C/c1cccnc1)c1ccc(Cl)c(Cl)c1 | -8 | -2 | 14* | 0 | -3 | 18
CN1C(=O)c2cccc3c(S(=O)(=O)NCCc4ccccc4)ccc1c23 | -434 | -161 | 16* | -2 | 5 | 1
CCOC(=O)C(C(=O)OCC)N(C#N)c1nc(SC)nc(N(C)C)n1 | -6 | -1 | 0 | 1 | -2 | 62*
COc1ccc(/C=N/NC(=O)c2[nH]nc3c2CCc2ccccc2-3)cc1OC | -9 | 1 | 34* | -31 | 13 | 8
CC(C)C[C@H]1COc2ccc(Cl)cc2S(=O)(=O)N1Cc1cn(Cc2ccc(C(F)(F)F)cc2)nn1 | -5 | -1 | · | 0 | 4 | ·
COc1ccc(NC(=O)c2sc3nc(C)cc(C)c3c2N)cc1 | -14 | -1 | 2 | 0 | 10 | 0
CCC(=O)N1CCN(c2ccccc2NC(=O)COc2ccccc2Cl)CC1 | 3 | 3 | 0 | 0 | -3 | 68*
CCn1nc(C)c(CN2CCC(n3nccc3NC(=O)Cc3ccccc3)CC2)c1C | -10 | -6 | 14* | 0 | -7 | 2
CCCSc1ncc(Cl)c(C(=O)Nc2ccc(S(=O)(=O)Nc3ncccn3)cc2)n1 | -5 | -1 | 9 | 0 | 2 | 0
COc1cccc(Nc2nc(-c3sc(NC(=O)CC(C)C)nc3C)cs2)c1 | -6 | -4 | -3 | 0 | 22 | 51*

Screening data from PubChem BioAssay.
